Experimental data as given in PubChem BioAssay.
A number with no mark means an inactive call. Activity calls are given as the source filed them. Cut-off read from the data, not from the text of the source, unless noted: active = inhibition above about 42%; inactive = the rest.

Columns and labels:
[1] = StAR promoter reporter inhibitors, counter-screen for LRH-1 inverse agonist project, cell-based, luminescence, high throughput (AID 651611; in the data active = inhibition above about 28%); conditions: StAR promoter luciferase reporter counterscreen, at 3.6 µM, hits give high values
[2] = target: Nuclear receptor subfamily 5 group A member 2 (Homo sapiens) (UniProt O00482); test: LRH-1 (NR5A2) inverse agonists, retest, confirmation, cell-based, luminescence (AID 651613); conditions: cell-based LRH-1 luciferase reporter, inverse agonism; at 3.6 µM; hits give high values;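 note: HEK293T cells co-transfected with LRH-1 and StAR promoter luciferase reporter; 0% = vehicle wells and 100% = parental cells lacking receptor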
Nuclear receptor subfamily 5 group A member 2 (Homo sapiens), sequence (O00482 whole entry, looked up): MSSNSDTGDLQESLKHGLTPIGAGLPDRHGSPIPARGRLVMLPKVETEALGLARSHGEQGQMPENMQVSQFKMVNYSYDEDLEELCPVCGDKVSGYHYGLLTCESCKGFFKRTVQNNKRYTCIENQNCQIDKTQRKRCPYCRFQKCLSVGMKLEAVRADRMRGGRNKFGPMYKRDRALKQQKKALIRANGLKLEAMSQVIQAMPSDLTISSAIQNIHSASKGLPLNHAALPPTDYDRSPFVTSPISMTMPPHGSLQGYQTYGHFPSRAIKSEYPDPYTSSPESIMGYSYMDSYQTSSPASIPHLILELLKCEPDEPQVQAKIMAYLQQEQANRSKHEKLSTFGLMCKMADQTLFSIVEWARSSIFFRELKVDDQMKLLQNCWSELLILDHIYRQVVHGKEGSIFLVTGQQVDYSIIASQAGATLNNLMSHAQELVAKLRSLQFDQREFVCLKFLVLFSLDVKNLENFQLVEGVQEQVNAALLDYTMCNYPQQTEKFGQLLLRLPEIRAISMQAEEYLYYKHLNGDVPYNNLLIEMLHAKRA

[3] = target: Steroidogenic factor 1 (Homo sapiens) (UniProt Q13285); test: SF1 (NR5A1) inverse agonists, counter-screen for LRH-1 inverse agonist project, cell-based, luminescence, high throughput (AID 651614; in the data active = inhibition above about 44%;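 note: cells cotransfected with StAR promoter reporter and SF1 expression vector; 0% = vehicle on cells with receptor and 100% = vehicle on cells lacking receptor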); conditions: cell-based SF1 luciferase reporter, at 3.6 µM, hits give high values
Steroidogenic factor 1 (Homo sapiens), sequence (Q13285 whole entry, looked up, the tested form may be a part): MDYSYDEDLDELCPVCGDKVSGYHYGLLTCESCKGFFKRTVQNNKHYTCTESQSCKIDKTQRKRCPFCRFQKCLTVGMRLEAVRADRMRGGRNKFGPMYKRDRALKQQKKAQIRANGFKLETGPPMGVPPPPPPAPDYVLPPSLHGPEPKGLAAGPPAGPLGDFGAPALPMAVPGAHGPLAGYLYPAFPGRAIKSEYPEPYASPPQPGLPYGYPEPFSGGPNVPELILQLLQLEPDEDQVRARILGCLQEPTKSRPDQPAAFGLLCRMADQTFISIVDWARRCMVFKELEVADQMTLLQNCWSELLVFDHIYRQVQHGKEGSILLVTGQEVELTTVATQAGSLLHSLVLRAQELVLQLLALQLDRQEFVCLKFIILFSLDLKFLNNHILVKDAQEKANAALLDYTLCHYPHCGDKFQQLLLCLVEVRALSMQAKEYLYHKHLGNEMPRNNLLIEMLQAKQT

[4] = VP16 transactivation reporter inhibitors, counter-screen for LRH-1 inverse agonist project, cell-based, luminescence, high throughput (AID 651615; in the data active = inhibition above about 33%); conditions: Gal4-VP16 luciferase reporter cells, at 3.6 µM, hits give high values
[5] = system: transactivating tegument protein VP16 (Human herpesvirus 1); test: VP16 transactivation reporter inhibitors, counter-screen for SRC2 inhibitor project, cell-based, luminescence, single concentration (AID 652007; in the data active = inhibition above about 36%); conditions: cell-based VP16 transactivation luciferase reporter, at 8.9 µM, hits give high values
[6] = target: Nuclear receptor coactivator 2 (Homo sapiens) (UniProt Q15596); test: SRC2 coactivator transcriptional activity inhibitors, confirmation, cell-based, luminescence, HEK293, triplicate (AID 652008;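 active = mean inhibition above 46.5%, the solvent-only control mean plus 3 SD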;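 note: 0% = DMSO-treated cells and 100% = Gossypol at 36 µM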); conditions: HEK293 GAL4-SRC2 luciferase reporter, at 8.9 µM, hits give high values
Nuclear receptor coactivator 2 (Homo sapiens), sequence (Q15596 whole entry, looked up, the tested form may be a part): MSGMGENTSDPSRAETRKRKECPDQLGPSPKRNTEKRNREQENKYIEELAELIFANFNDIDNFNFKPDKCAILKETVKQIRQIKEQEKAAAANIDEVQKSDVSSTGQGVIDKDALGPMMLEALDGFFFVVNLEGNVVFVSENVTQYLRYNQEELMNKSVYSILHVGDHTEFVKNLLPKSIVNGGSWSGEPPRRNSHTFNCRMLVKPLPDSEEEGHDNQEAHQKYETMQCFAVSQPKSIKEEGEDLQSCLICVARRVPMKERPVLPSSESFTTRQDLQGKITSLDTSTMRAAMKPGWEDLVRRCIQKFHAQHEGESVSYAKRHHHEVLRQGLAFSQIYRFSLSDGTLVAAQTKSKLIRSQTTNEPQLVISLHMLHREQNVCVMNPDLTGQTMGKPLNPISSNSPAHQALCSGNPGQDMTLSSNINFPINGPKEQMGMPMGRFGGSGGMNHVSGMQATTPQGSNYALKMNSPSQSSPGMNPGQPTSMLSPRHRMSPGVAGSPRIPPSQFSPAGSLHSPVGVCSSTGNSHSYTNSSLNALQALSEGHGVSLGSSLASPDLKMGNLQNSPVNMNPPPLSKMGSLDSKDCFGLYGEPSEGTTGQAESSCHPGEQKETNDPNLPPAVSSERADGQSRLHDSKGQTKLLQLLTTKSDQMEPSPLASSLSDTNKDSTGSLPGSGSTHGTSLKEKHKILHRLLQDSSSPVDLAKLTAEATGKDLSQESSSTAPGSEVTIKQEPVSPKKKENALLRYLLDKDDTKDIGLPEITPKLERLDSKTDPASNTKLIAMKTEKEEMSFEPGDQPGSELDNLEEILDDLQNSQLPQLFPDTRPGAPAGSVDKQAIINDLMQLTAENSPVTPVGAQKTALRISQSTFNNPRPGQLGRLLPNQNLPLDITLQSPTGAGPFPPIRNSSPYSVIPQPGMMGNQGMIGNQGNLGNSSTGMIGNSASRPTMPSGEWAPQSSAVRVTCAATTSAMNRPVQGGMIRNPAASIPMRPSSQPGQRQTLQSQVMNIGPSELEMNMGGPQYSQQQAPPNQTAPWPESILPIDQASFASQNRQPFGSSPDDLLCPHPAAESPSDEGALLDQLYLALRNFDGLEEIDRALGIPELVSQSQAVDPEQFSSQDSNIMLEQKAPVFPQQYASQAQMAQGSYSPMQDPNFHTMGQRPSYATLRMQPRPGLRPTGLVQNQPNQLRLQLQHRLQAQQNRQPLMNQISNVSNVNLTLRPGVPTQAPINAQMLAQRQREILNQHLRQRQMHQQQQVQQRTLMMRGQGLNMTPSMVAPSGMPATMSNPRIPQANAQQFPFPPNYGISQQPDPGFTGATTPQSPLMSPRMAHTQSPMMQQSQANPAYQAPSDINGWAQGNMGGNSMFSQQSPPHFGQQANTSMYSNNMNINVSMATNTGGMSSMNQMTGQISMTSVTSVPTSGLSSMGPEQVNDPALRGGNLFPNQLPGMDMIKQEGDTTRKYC

Row | Structure (SMILES) | inhibition [1] | inhibition [2] | inhibition [3] | inhibition [4] | inhibition [5] | inhibition [6]
1 | CCC(=O)Nc1ccc(NC(=O)CSc2nc3cc4c(cc3cc2C)CCC4)cc1 | 9.63% | 56.4% (active) | 50.7% (active) | 0.93% | – | –
2 | Cc1cc(C)nc(-n2nc(C)cc2Nc2ccccc2)n1 | 4.56% | 35.7% | 19.6% | 24% | – | –
3 | O=C(Nc1ccc(N2CCN(C(=O)c3ccco3)CC2)cc1)c1ccc2c(c1)OCO2 | 23.4% | 48.3% (active) | 50.7% (active) | 60.5% (active) | – | –
4 | O=C(c1ccccc1)N(NC(=O)C(O)(c1ccccc1)c1ccccc1)c1cccc(F)c1 | -4.21% | 61.5% (active) | 53% (active) | 30.2% | – | –
5 | O=C(Nc1nc(-c2ccccn2)cs1)c1ccc([N+](=O)[O-])o1 | 32% (active) | 69.5% (active) | 77.7% (active) | 16.4% | – | –
6 | COc1ccc(OC)c(CCNC(=O)Cn2nc(C)c3c(C)n(-c4ccc(C)cc4)nc3c2=O)c1 | 38.8% (active) | 68% (active) | 63.8% (active) | 52% (active) | – | –
7 | O=C(NCc1ccco1)c1ccc([N+](=O)[O-])o1 | 7.6% | 60.5% (active) | 59.6% (active) | -13.8% | – | –
8 | O=C1C(=C(I)I)c2ccccc2-c2ccccc21 | 2.21% | 10.4% | -21.6% | -39.2% | – | –
9 | CCCCCOc1ccc(Br)cc1CSC(=N)N | 41.5% (active) | 99.7% (active) | 66.2% (active) | 84% (active) | – | –
10 | COc1ccc(NC(=O)CN2C(=O)NC3(CCCC3)C2=O)cc1Cl | 2.83% | 54.6% (active) | 60.6% (active) | -7.78% | – | –
11 | O=C(Nc1cc(C(F)(F)F)ccc1-n1cncn1)c1ccc([N+](=O)[O-])o1 | 22.2% | 57.7% (active) | 49.1% (active) | -15.7% | – | –
12 | O=C(CNc1cccc2ccccc12)N/N=C/c1ccc([N+](=O)[O-])o1 | 27.6% | 56.1% (active) | 56% (active) | 39.9% (active) | – | –
13 | COc1cc(-c2cnc3c(NC=O)cc(-c4ccccc4Cl)cn23)cc(OC)c1OC | 64.9% (active) | 45.6% (active) | 62.6% (active) | -21.3% | – | –
14 | O=C(CSC1=NCCS1)N1CCN(c2ccc(Cl)cc2)CC1 | 8.14% | 56.3% (active) | 53.3% (active) | 18.2% | – | –
15 | COCCNc1ccc([N+](=O)[O-])cc1C(=O)NC1CCCc2ccccc21 (centres undefined) | 4.6% | 54.7% (active) | 53.5% (active) | 12.8% | – | –
16 | O=C1CC(c2ccc3c(c2)OCCO3)Oc2ccc([N+](=O)[O-])cc21 (centres undefined) | 14.5% | -49.9% | -37% | -35.3% | – | –
17 | COc1ccccc1N1CCN(C(=O)C2c3ccccc3Oc3ccccc32)CC1 | 34.4% (active) | 26% | 33.4% | 39.4% (active) | – | –
18 | COc1ccc(C2(C)NC(=O)N(CC(=O)NCCC3=CCCCC3)C2=O)cc1OC (centres undefined) | 7.18% | 67.2% (active) | 38.1% | 0.38% | – | –
19 | CCOC(=O)c1cc(-c2ccncc2)nc2c1c(C)nn2-c1ccccn1 | 14.2% | 44.6% (active) | 48% (active) | 13.1% | – | –
20 | COc1cccc(C(=O)N/N=C2/SCC(=O)N2CCc2ccc(OC)c(OC)c2)c1 | 10.8% | 31.3% | 36.8% | -5.38% | – | –
21 | Cn1c(=O)n(C)c2cc(NC(=O)CCl)ccc21 | 60.5% (active) | 73.4% (active) | 61.5% (active) | -101% | – | –
22 | CCCC(=O)N1CCN(c2ccc(NC(=O)c3ccc([N+](=O)[O-])o3)cc2)CC1 | -1.48% | 52.9% (active) | 55.4% (active) | -18.4% | – | –
23 | CC(=O)CSc1nc(N)c(C#N)c(-c2cccs2)c1C#N | 31.5% (active) | 57.7% (active) | 62.7% (active) | 35% (active) | – | –
24 | COc1ccc(OC)c(/C=N/N=C2\SCC(=O)N2Cc2ccco2)c1 | 10.7% | 57.4% (active) | 45.7% (active) | 5.2% | – | –
25 | COc1ccc(CCNC(=O)CSc2nc3[nH]ncc3c(=O)n2-c2ccccc2Br)cc1OC | 5.86% | 57.3% (active) | 43.1% (active) | -2.5% | – | –
26 | Cc1cccc(NC(=O)COC(=O)CN2C(=O)c3ccccc3C2=O)c1C | 7.19% | 51% (active) | 47.8% (active) | -15% | – | –
27 | O=C(c1ccccc1Br)N1CCN(c2ccc([N+](=O)[O-])c(N3CCOCC3)c2)CC1 | 8.23% | 42% (active) | 38.9% | -4.88% | – | –

Row | Structure (SMILES) | inhibition [1] | inhibition [2] | inhibition [3] | inhibition [4] | inhibition [5] | inhibition [6]
28 | Cc1sc(NC(=S)NC(=O)CCc2ccccc2)c(C(N)=O)c1C | 54% (active) | 35.5% | 38.1% | 11.8% | – | –
29 | COc1ccc(NC(=O)C2=CC(c3ccc(OC)c(OC)c3)=NS(=O)(=O)N2C)cc1 | 1.44% | 56.3% (active) | 49.4% (active) | 18.4% | – | –
30 | CCCCSc1nc(SCC(=O)NCc2ccco2)c2c3c(sc2n1)COC(C)(CC)C3 (centres undefined) | 4.87% | 53.8% (active) | 44.6% (active) | -1.29% | – | –
31 | COc1ccc(NC(=O)CSc2ncnc3[nH]ncc23)cc1 | 7.25% | 60.5% (active) | 54.4% (active) | -6.96% | – | –
32 | ClCc1ncc(-c2ccc(Cl)cc2)o1 | 15.7% | 70% (active) | 62.7% (active) | -28.8% | – | –
33 | CCn1c2ccccc2c2cc(C3C(C#N)=C(N)Oc4n[nH]c(COC)c43)ccc21 (centres undefined) | 44.9% (active) | 50.8% (active) | 51.7% (active) | 14.3% | – | –
34 | Cc1ccc(S(=O)(=O)N2CCc3ccccc3CC2)cc1 | 39.2% (active) | 66.3% (active) | 56.7% (active) | 53.9% (active) | – | –
35 | O=C(CSc1nc2ccccc2c(=O)n1-c1ccc(F)cc1)Nc1ccc(N2CCOCC2)cc1 | 2.2% | 29.5% | 25.7% | 6.2% | – | –
36 | O=C(COc1ccc2c(-c3ccccc3)cc(=O)oc2c1)NCCCn1ccnc1 | 9.33% | 36.4% | 39% | -19.5% | – | –
37 | Cn1nc(C(C)(C)C)cc1C(=O)NCc1ccc2c(c1)OCO2 | 14.8% | 59.8% (active) | 58.3% (active) | 50.6% (active) | – | –
38 | COc1ccc(-c2ccc(C(=O)NCc3ccncc3)c3occc23)c(C)c1 | 29.2% (active) | 69.7% (active) | 70.1% (active) | 46.4% (active) | – | –
39 | Cc1ccn2c(=O)nc(SCC(=O)Nc3ccc4c(c3)OCCO4)nc2c1 | -9.07% | 49.3% (active) | 51% (active) | -15.9% | – | –
40 | S=C1Cc2ccccc2N1 | 56% (active) | 85.9% (active) | 79.5% (active) | 53.3% (active) | – | –
41 | COc1cc(/C=N/NC(N)=S)ccc1OCC(=O)Nc1ccc(C)cc1 | -3.71% | 48.1% (active) | 60% (active) | -1.66% | – | –
42 | COc1cc(OC)cc(C(=O)N[C@H](C(=O)OCC(=O)Nc2ccc3c(c2)OCO3)C(C)C)c1 | 14.4% | 48.1% (active) | 45.9% (active) | -4.48% | – | –
43 | CC(=O)Nc1ccc2nc(NC(=O)c3ccc([N+](=O)[O-])o3)sc2c1 | 1.53% | 53.5% (active) | 55.8% (active) | -32.4% | – | –
44 | CCOc1ccc(CCNC(=O)CN2C(=O)NC3(CCc4ccccc43)C2=O)cc1OCC (centres undefined) | 13.9% | 49.8% (active) | 45.7% (active) | -14% | – | –
45 | O=Cc1ccc2c(c1)CCN2Cc1ccccc1 | 4.56% | 56.6% (active) | 55.7% (active) | -34.1% | – | –
46 | COc1ccc(CCNC(=O)c2ccccc2NC(=O)CN2CCN(c3ccccc3O)CC2)cc1 | 33.3% (active) | 48% (active) | 50.4% (active) | -22.9% | – | –
47 | CCn1c2ccccc2c2cc(/C=N/n3c(C)nnc3C)ccc21 | 27.4% | 26.4% | 38.5% | -25% | – | –
48 | COc1ccc(NC(=O)CSC2=C(C#N)C(c3ccco3)C3=C(CCCC3=O)N2)c(OC)c1 (centres undefined) | 14% | 55.5% (active) | 52.5% (active) | -14.7% | – | –
49 | COc1cccc(C2=CC(=O)CC(C)(C)C2)n1 | 9.54% | 61.3% (active) | 58.1% (active) | 45.9% (active) | -6.05% | 32.9%
50 | CC1CCC2(CC1)NC(=O)N(CC(=O)Nc1ccc3c(c1)OCCCO3)C2=O (centres undefined) | 10.5% | 46.8% (active) | 44.8% (active) | -7.87% | – | –
51 | Cc1cc(OCC(=O)Nc2cccnc2)c2c(C)c(C)c(=O)oc2c1 | 10.8% | 63.2% (active) | 52.8% (active) | -34.7% | – | –
52 | Cc1ccc(OCCC(=O)OCC(=O)Nc2ccc(N3CCOCC3)cc2)cc1 | 16.6% | 54.8% (active) | 46.6% (active) | -7.59% | – | –
53 | COc1cc(/C=N/n2nnnc2N)ccc1OCc1c(C)no[n+]1[O-] | 9.05% | 54.4% (active) | 42.6% | 10.5% | – | –
